Data published in PMC5540273 (PLoS ONE, 2017).

Columns and labels:
Conditions in all cases: concentration: 1 μM, replicates: in singlicate; n = 1
ERK1 = test system: T1, ERK1
T1 construct: gene MAPK3

ERK2 = test system: T2, ERK2
T2 construct: gene MAPK1

ERK3 = test system: T3, ERK3
T3 construct: gene MAPK6

ERK4 = test system: T4, ERK4
T4 construct: gene MAPK4

ERK5 = test system: T5, ERK5
T5 construct: gene MAPK7

ERK8 = test system: T6, ERK8
T6 construct: gene MAPK15

ERN1 = test system: ERN1
FAK = test system: T7, FAK
T7 construct: gene PTK2

FER = test system: FER
FES = test system: FES
FGFR1 = test system: FGFR1
FGFR2 = test system: FGFR2
FGFR3 = test system: FGFR3
FGFR4 = test system: FGFR4
FGR = test system: FGR
FLT1 = test system: FLT1
FLT3-autoinhibited = test system: FLT3-autoinhibited
FLT3 = test system: FLT3
FLT4 = test system: FLT4
FRK = test system: FRK
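Also: KINOMEscan kinase panel screen.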

Structure (SMILES) | %Inh (ERK1) | %Inh (ERK2) | %Inh (ERK3) | %Inh (ERK4) | %Inh (ERK5) | %Inh (ERK8) | %Inh (ERN1) | %Inh (FAK) | %Inh (FER) | %Inh (FES) | %Inh (FGFR1) | %Inh (FGFR2) | %Inh (FGFR3) | %Inh (FGFR4) | %Inh (FGR) | %Inh (FLT1) | %Inh (FLT3-autoinhibited) | %Inh (FLT3) | %Inh (FLT4) | %Inh (FRK)
COc1cccc(NC(=O)NCCNc2ccnc(Nc3ccc(F)cc3)n2)c1 [GSK1379879] | 0% | 0% | 4% | 25% | 0% | 0% | 0% | 0% | 8% | 0% | 0% | 53% | 2% | 9% | 22% | 15% | 0% | 0% | 0% | 11%
COc1cc(Nc2nccc(N3CCC(NC(=O)Nc4ccc5c(c4)OCO5)C3)n2)cc(OC)c1OC (stereo not shown) [GSK1379766] | 0% | 0% | 0% | 0% | 0% | 0% | 0% | 0% | 11% | 0% | 0% | 0% | 0% | 0% | 4% | 26% | 8% | 65% | 16% | 0%
CC(=O)Nc1cn2nc(Oc3cccc(NC(=O)c4cccc(C(F)(F)F)c4)c3)ccc2n1 | 0% | 0% | 0% | 0% | 0% | 19% | 0% | 13% | 3% | 0% | 0% | 91.4% | 53% | 50% | 93.1% | 98.5% | 0% | 97.4% | 100% | 99.9%
O=C(O)C(F)(F)F.O=c1[nH]ccc2nc(N[C@@H]3CCNC3)nc(Nc3cc(Cl)cc(Cl)c3)c12 [GSK2188764] | 41% | 51% | 6% | 37% | 41% | 15% | 28% | 41% | 55% | 0% | 0% | 0% | 25% | 27% | 44% | 0% | 67% | 23% | 9% | 4%
CCNC(=O)/C=C/c1n[nH]c2cc(Sc3ccccc3C(=O)NC)ccc12 | 8% | 43% | 13% | 15% | 3% | 28% | 15% | 0% | 4% | 24% | 79% | 74% | 68% | 14% | 71% | 99.9% | 26% | 31% | 99.5% | 31%
CCn1cnc2c(NCc3ccccc3)ncnc21 [SKF-96418] | 0% | 0% | 7% | 17% | 0% | 4% | 19% | 0% | 0% | 3% | 0% | 0% | 0% | 0% | 0% | 0% | 0% | 0% | 0% | 0%
CC(C)NCC(Cc1ccccc1)NC(=O)c1cc(Br)c(-c2ccnc3[nH]ccc23)s1.Cl.Cl (stereo not shown) [GSK1383281] | 11% | 0% | 0% | 0% | 0% | 2% | 0% | 20% | 0% | 0% | 86% | 62% | 60% | 64% | 16% | 65% | 0% | 68% | 48% | 0%
O=C1NC(=O)C(c2ccccc2Cl)=C1Nc1cccc(Cl)c1 [SB-342409] | 10% | 0% | 68% | 17% | 0% | 61% | 26% | 10% | 0% | 0% | 0% | 4% | 16% | 94.1% | 22% | 11% | 0% | 0% | 0% | 15%
COc1cccc2c(-c3ccncc3)c(-c3ccc(F)cc3)nn12 [GW468513] | 5% | 0% | 0% | 0% | 0% | 16% | 0% | 0% | 13% | 1% | 11% | 0% | 1% | 0% | 13% | 29% | 0% | 22% | 13% | 5%
O=C(Nc1n[nH]c2nc(-c3ccccc3O)ccc12)C1CC1 [SB-711880] | 0% | 0% | 0% | 0% | 0% | 82% | 0% | 0% | 0% | 0% | 31% | 0% | 0% | 3% | 0% | 3% | 0% | 28% | 0% | 0%
COc1cc(Nc2ccnc3cc(-c4ccncc4)ccc23)cc(OC)c1OC.Cl [GW494610] | 0% | 0% | 5% | 0% | 0% | 22% | 10% | 0% | 26% | 0% | 23% | 14% | 15% | 0% | 81% | 21% | 0% | 3% | 0% | 44%
Cc1ccc(C)c(NC(=O)Nc2ccc(C)c(-c3ccc(C(=O)Nc4ccncc4)cc3)c2)c1 [GSK1398473] | 0% | 16% | 9% | 28% | 0% | 0% | 0% | 0% | 13% | 0% | 0% | 0% | 10% | 3% | 16% | 48% | 0% | 91.8% | 39% | 50%
Cc1cccc(Nc2nc(NCCN)ncc2C(N)=O)c1 [GSK1292139] | 0% | 0% | 79% | 33% | 0% | 0% | 16% | 5% | 49% | 0% | 0% | 0% | 0% | 0% | 49% | 7% | 15% | 13% | 0% | 0%
CC(C)c1nc(-c2ccc(F)c(NS(=O)(=O)c3c(F)cccc3F)c2)c(-c2ccnc(Nc3ccc(N4CCOCC4)nc3)n2)s1 [GSK1804250] | 8% | 0% | 1% | 0% | 10% | 38% | 49% | 0% | 41% | 15% | 24% | 11% | 8% | 0% | 97.7% | 88% | 0% | 12% | 97.3% | 89%
CN(c1ccc(NC(=O)N2CCN(CCCN3CCOCC3)CC2)cc1)c1ccnc(Nc2ccc(CS(C)(=O)=O)cc2)n1.Cl [GW830899] | 0% | 0% | 0% | 8% | 0% | 0% | 0% | 34% | 10% | 0% | 0% | 9% | 8% | 5% | 35% | 73% | 75% | 92.7% | 38% | 32%
CCOc1nccc(-c2c(-c3ccc(F)cc3)ncn2C2CCNCC2)n1 [SB-249175] | 0% | 0% | 26% | 13% | 12% | 2% | 1% | 0% | 9% | 0% | 25% | 3% | 11% | 4% | 0% | 18% | 18% | 39% | 2% | 6%
O=C(Nc1n[nH]c2cc(-c3cccs3)ccc12)C1CC1 [SB-731284] | 0% | 0% | 0% | 0% | 0% | 85% | 29% | 0% | 0% | 0% | 18% | 0% | 0% | 0% | 0% | 0% | 65% | 59% | 18% | 0%
